Results as given in PubChem BioAssay (EPA / NIEHS).
Calls of active or inactive are those of the source. The calls were made as follows: active = hit-call score of the fitted dose curve at least 0.9, where 1 is the maximum; inactive = score below 0.9.

Columns and labels:
[1] = CCTE_Harrill_HTTr_Viability_DMEM_6hr: (Pilot) CCTE's 6-hour Cell Viability Assessment for the High-Throughput Transcriptomics (HTTr) Platform, in MCF-7 cells cultured in DMEM + 10% fetal bovine serum, Harrill Lab (AID 2283973)
Excerpt: This is a cell-based assay that evaluates cell viability using high content imaging to evaluate membrane integrity using propidium iodide dye exclusion in a 384 well format.One of seven assay components measured from the CCTE_Harrill_HTTr_Viability assay. This was part of a pilot experiment. This is a cell-based assay that evaluates cell viability in MCF-7 cells cultured in DMEM + 10% fetal bovine serum. High content imaging is used to evaluate membrane integrity using propidium iodide dye exclusion. Measurements are taken at 6 hours after chemical dosing in 384-well format.The assay component endpoint CCTE_Harrill_HTTr_Viability_DMEM_6hr was analyzed with bidirectional fitting relation to DMSO as the negative control and baseline of activity. Using a type of viability reporter to understand changes in cytotoxicity, gain-of-signal activity can be used to evaluate membrane integrity using propidium iodide dye exclusion. To generalize the intended target to other relatable targets, this assay endpoint is annotated to cell cycle, where the subfamily is cytotoxicity.
Chemicals were tested in MCF7 cells in an eight point dilution series with a six hour exposure duration.

[2] = CCTE_Harrill_HTTr_Viability_DMEM_12hr: (Pilot) CCTE's 12-hour Cell Viability Assessment for the High-Throughput Transcriptomics (HTTr) Platform, in MCF-7 cells cultured in DMEM + 10% fetal bovine serum, Harrill Lab (AID 2283974)
Procedure, shortened: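 Propidium iodide dye exclusion imaged by high-content microscopy after 12 h chemical exposure (eight concentrations) of MCF-7 cells grown in DMEM plus 10% FBS; values fitted in both directions relative to DMSO.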

[3] = CCTE_Harrill_HTTr_Viability_DMEM_24hr: (Pilot) CCTE's 24-hour Cell Viability Assessment for the High-Throughput Transcriptomics (HTTr) Platform, in MCF-7 cells cultured in DMEM + 10% fetal bovine serum, Harrill Lab (AID 2283975)
Procedure, shortened: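 Pilot study: propidium iodide dye exclusion, imaged by high content microscopy, after 24 h compound exposure (eight concentrations) in MCF-7 cultured in DMEM + 10% fetal bovine serum; DMSO served as negative control and baseline.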

[4] = CCTE_Harrill_HTTr_Viability_PRF_DMEM_6hr: (Pilot) CCTE's 6-hour Cell Viability Assessment for the High-Throughput Transcriptomics (HTTr) Platform, in MCF-7 cells cultured phenol red-free DMEM + 10% charcoal-stripped fetal bovine serum, Harrill Lab (AID 2283976)
Procedure, shortened: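 Membrane integrity by high-content imaging of propidium iodide uptake, six hours after dosing with eight concentrations. Cells: MCF-7 grown in phenol red-free DMEM plus 10% charcoal-stripped serum; DMSO serves as baseline for bidirectional fits.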

[5] = CCTE_Harrill_HTTr_Viability_PRF_DMEM_12hr: (Pilot) CCTE's 12-hour Cell Viability Assessment for the High-Throughput Transcriptomics (HTTr) Platform, in MCF-7 cells cultured in phenol red-free DMEM + 10% charcoal-stripped fetal bovine serum, Harrill Lab (AID 2283977)
Procedure, shortened: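 Membrane integrity was scored via propidium iodide dye exclusion imaging, fitted in both directions relative to DMSO. Compounds ran as eight-point dilutions for 12 hours on MCF-7 grown in phenol red-free DMEM plus 10% charcoal-stripped serum.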

[6] = CCTE_Harrill_HTTr_Viability_PRF_DMEM_24hr: (Pilot) CCTE's 24-hour Cell Viability Assessment for the High-Throughput Transcriptomics (HTTr) Platform, in MCF-7 cells cultured in phenol red-free DMEM + 10% charcoal-stripped fetal bovine serum, Harrill Lab (AID 2283980)
Procedure, shortened: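 Propidium iodide exclusion imaged at 24 h after dosing scores viability; cells were MCF-7 grown in phenol red-free DMEM plus 10% charcoal-stripped serum, tested in eight concentrations, fitted in both directions against DMSO.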

[7] = CCTE_Harrill_HTTr_Apoptosis_DMEM_6hr: (Pilot) CCTE's 6-hour Apoptosis Assessment for the High-Throughput Transcriptomics (HTTr) Platform, in MCF-7 cells cultured in DMEM + 10% fetal bovine serum, Harrill Lab (AID 2283981)
Procedure, shortened: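 MCF-7 cells grown in DMEM + 10% FBS were exposed for 6 hours to an eight-point dilution series. CellEvent Caspase 3/7 Green signal was imaged; activity fitted bidirectionally against DMSO.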

[8] = CCTE_Harrill_HTTr_Apoptosis_DMEM_12hr: (Pilot) CCTE's 12-hour Apoptosis Assessment for the High-Throughput Transcriptomics (HTTr) Platform, in MCF-7 cells cultured in DMEM + 10% fetal bovine serum, Harrill Lab (AID 2283982)
Excerpt: This is a cell-based assay that evaluates apoptosis using high content imaging to evaluate activation of caspase-3/7 using the CellEvent Caspase 3/7 Green detection reagent in 384-well format.One of seven assay components measured from the CCTE_Harrill_HTTr_Apoptosis assay. This was part of a pilot experiment. This is a cell-based assay that evaluates apoptosis in MCF-7 cells cultured in DMEM + 10% fetal bovine serum. High content imaging is used to evaluate activation of caspase-3/7 using the CellEvent Caspase 3/7 Green detection reagent. Measurements are taken at 12 hours after chemical dosing in 384-well format.The assay component endpoint CCTE_Harrill_HTTr_Apoptosis_DMEM_12hr was analyzed with bidirectional fitting relation to DMSO as the negative control and baseline of activity. Using a type of viability reporter, gain-of-signal activity can be used to evaluate activation of caspase-3/7 using the CellEvent Caspase 3/7 Green detection reagent to understand changes in apoptosis. To generalize the intended target to other relatable targets, this assay endpoint is annotated to cell cycle, where the subfamily is apoptosis.
Chemicals were tested in MCF7 cells in an eight point dilution series with a twelve hour exposure duration.

[9] = CCTE_Harrill_HTTr_Apoptosis_DMEM_24hr: (Pilot) CCTE's 24-hour Apoptosis Assessment for the High-Throughput Transcriptomics (HTTr) Platform, in MCF-7 cells cultured in DMEM + 10% fetal bovine serum, Harrill Lab (AID 2283983)
Procedure, shortened: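 Caspase-3/7 activity read by high-content imaging (CellEvent Green reagent) 24 h after dosing. MCF-7 cells grown in DMEM with 10% FBS received an eight-point concentration series; fits were bidirectional versus DMSO.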

[10] = CCTE_Harrill_HTTr_Apoptosis_PRF_DMEM_6hr: (Pilot) CCTE's 6-hour Apoptosis Assessment for the High-Throughput Transcriptomics (HTTr) Platform, in MCF-7 cells cultured phenol red-free DMEM + 10% charcoal-stripped fetal bovine serum, Harrill Lab (AID 2283984)
Procedure, shortened: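 Caspase-3/7 activity (CellEvent Green) read by high-content imaging 6 h after dosing, eight concentrations. Cells: MCF-7, phenol red-free DMEM with 10% charcoal-stripped serum. Curves fit both directions against DMSO.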

Measured: AC50

C[C@@H]1C[C@@H]([C@H](O)CC2CC(=O)NC(=O)C2)C(=O)[C@@H](C)C1
active: [3] 7.82 µM | [6] 9.42 µM
inactive: all other assays above
